Tau fluor cs = counter-screen for tau fibril formation inhibitors; tau K18 P301L Alexa594 fluorescence, heparin fibrillization; Potency, µM (highest dose often 57.7 µM), without a hit: top-dose activity change, negative = decrease; 0.93% of 280,000 active; further: nearly all actives have a fitted effect of over 55% in size
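Human tau K18 P301L (15 uM unlabeled, 0.24 uM Alexa 594-labeled) in 100 mM sodium acetate pH 7 with 20 uM heparin, 6 hr at 37 C. ThT 30 uM added, 1 hr ambient; Alexa 594 FP and total fluorescence read at 555/632 nm.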
RGS12 GoLoco inh = RGS12 GoLoco-Gai1 interaction inhibition | Potency, µM (titrated, usually from 61.6 µM), inactives show at the top dose activity, negative = inhibition, usual class: inhibitors | Gai1:RGS12 GoLoco peptide FP, rhodamine, 10 min | 0.44% of 230,000 active | P63096; active means well fitted inhibition curve with a large enough effect, not every such curve was filed as active; inactive means no such curve, though single readings can be large or run the other way; further: nearly all actives have a fitted effect of over 30% in size
TR SRC2 fluor cs = alters Texas Red total fluorescence, flagging assay interference; TRb/SRC2 Texas Red total fluorescence interference; Potency, µM (series often up to 106 µM), inactives show at the top dose fluorescence change, negative = quenching; 0.29% of 280,000 active; AID 1479; active means well fitted curve in either direction with a large enough effect; inconclusive means small, poorly fitted or top-dose-only effect
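Human TRb ligand-binding domain at 0.6 uM with 20 nM Texas Red SRC2 peptide in Tris buffer containing 1 uM T3 and 5% DMSO, incubated with compound 5 h at ambient temperature. Total fluorescence (555/632 nm) calculated as parallel + 2 × perpendicular.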
Tau ThT inhib = blocks human tau fibril formation measured by thioflavin T; P10636; recombinant tau K18 P301L (four-repeat tau fragment), heparin-induced fibrillization, ThT fluorescence; Potency, µM (series often up to 57.4 µM), without a hit: at the top dose activity, negative = inhibition, usual class: inhibitors; 2.1% of 270,000 active; further: nearly all actives have a fitted effect of over 55% in size
Target sequence (P10636 561-689 P618L limits assumed): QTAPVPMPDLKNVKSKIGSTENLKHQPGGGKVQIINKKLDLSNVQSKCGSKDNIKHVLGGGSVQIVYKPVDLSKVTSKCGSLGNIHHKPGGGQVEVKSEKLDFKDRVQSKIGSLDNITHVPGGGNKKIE
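In this qHTS, human K18 P301L tau is incubated with compound and heparin for 6 hr at 37 C, and Thioflavin T fluorescence then reports fibril load.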
TRb-SRC2 inh = inhibitors of human thyroid hormone receptor beta-SRC2 interaction | TRbeta-SRC2 peptide binding, fluorescence polarization; receptor liganded with 1 µM T3 | Potency, µM (highest dose often 106 µM), for the others: at the top dose activity change, negative = inhibition, hits mostly inhibitors | 0.065% of 280,000 active | AID 1469;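 further: plate controls were bound peptide for no effect and peptide without receptor for full effect; nearly all actives have a fitted effect of over 50% in size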
Target sequence (P10828 whole entry, looked up): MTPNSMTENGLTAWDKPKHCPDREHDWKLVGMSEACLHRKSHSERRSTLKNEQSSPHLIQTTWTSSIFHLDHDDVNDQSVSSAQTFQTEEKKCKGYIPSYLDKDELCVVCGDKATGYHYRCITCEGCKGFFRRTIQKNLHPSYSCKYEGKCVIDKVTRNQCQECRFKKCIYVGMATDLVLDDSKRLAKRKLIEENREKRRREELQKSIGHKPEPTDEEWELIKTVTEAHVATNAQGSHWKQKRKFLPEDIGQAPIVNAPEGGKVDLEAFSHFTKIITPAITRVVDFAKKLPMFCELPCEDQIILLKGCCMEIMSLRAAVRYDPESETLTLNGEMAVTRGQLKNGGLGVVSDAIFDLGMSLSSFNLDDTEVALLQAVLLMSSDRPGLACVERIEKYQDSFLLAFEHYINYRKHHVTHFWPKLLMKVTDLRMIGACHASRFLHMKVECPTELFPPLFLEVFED
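Each compound concentration gave % activity, normalized to unbound and bound Texas Red SRC2 controls, from polarization read after 5 hr ambient incubation with T3-loaded human TRb LBD.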
Tau FP inhib = tau fibrillization inhibition (FP) | P10636 | K18 P301L tau heparin fibrillization, Alexa594 FP, 6 h | Potency, µM (titrated, usually from 57.7 µM), for the others: at the top dose activity, negative = inhibition, usual class: inhibitors | 0.39% of 280,000 active | AID 1468; further: nearly all actives have a fitted effect of over 55% in size
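Steps: dispense K18 P301L tau (15 uM plus 0.24 uM Alexa 594 tracer, final) in pH 7 sodium acetate; add compound; add heparin (20 uM final); incubate 6 hr, 37 C; add ThT (30 uM final); after 1 hr ambient, read FP.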
Active calls of the source: *; ? = inconclusive; nt = not tested or not shown; ! = repeats disagree; [ ] = dose if it differs, or a comment. The list is not random: actives were taken first. Their share in the collection is about 3.2%. Unless noted, the call rests on the fitted dose curve; in most records, active means well fitted curve in the direction sought with a large enough effect; inconclusive means small, poorly fitted or top-dose-only effect, or another doubt; inactive means no such curve, though single readings can be large; an effect the other way counts as inactive or inconclusive. Unless noted, on the % scale 0 is the no-effect control and ±100 the full control effect; potency means the concentration at half of the fitted maximal effect.

SMILES | Tau fluor cs | RGS12 GoLoco inh | TR SRC2 fluor cs | Tau ThT inhib | TRb-SRC2 inh | Tau FP inhib
O=C1C2[C@@H](c3ccccc3)N[C@@H](c3ccccc3)C1[C@H](c1ccccc1)N[C@H]2c1ccccc1 | nt | 6%[14.2 µM] | nt | nt | nt | nt
Oc1ccc(-c2nc3ncccn3c2Nc2ccc3c(c2)OCCO3)cc1 | 25µM*[quencher] | 10% | -8% | ? | -3% | 12%
C/C(=N\Nc1ccccc1)c1cc2ccccc2oc1=O | ? | 2% | -2% | 11µM* | 1% | ?
COc1cc(CN(C(=O)c2ccc(OC(C)C)cc2)C2CCS(=O)(=O)C2)cc(OC)c1OC (stereo unspecified) | -30% | nt | 1259µM*[quencher] | ? | -8% | -5%
Oc1[nH]c2ccc(Br)cc2c1N=NC(=S)N1CCOCC1 | ? | 3% | -7% | 10µM* | -5% | 0%
COn1c(C)c(C(C)=O)c2c3nonc3ccc21 | -15% | -19% | -1% | 14µM* | -2% | ?
CCOC(CNC(=O)c1ccc(N2CCc3ccccc32)c([N+](=O)[O-])c1)OCC | ? | 3% | -1% | 13µM* | -4% | ?
COc1cc2c(cc1OC)CN(c1ccc([N+](=O)[O-])cc1Cl)CC2 | ? | 2% | 1% | 7.1µM* | -1% | 0%
CCOc1ccc(/C=C/C2=Cc3c(sc(NC(=O)CSc4n[nH]c(N)n4)c3C#N)C(C)(C)C2)cc1 | ? | 301% | 7% | 14µM* | 0% | -14%
CC(C)(C)NC(=O)/C=C/c1cccc(C(F)(F)F)c1 | -8% | 2% | -1% | -5% | 5% | 1%
Nc1c(Cl)ncnc1N/N=C/c1ccc2ccccc2n1 | -30% | 0% | -6% | 4µM* | 0% | 10%
COc1ccc2c(c1)C(c1ccccc1OC)CC(=O)O2 (stereo unspecified) | -7%[81.3 µM] | 4%[88.7 µM] | 1% | ? | 6% | -12%[81.3 µM]
CCN1C(=O)/C(=C/C=C2\C=CN(CC)c3ccccc32)SC1=S | ? | 12% | -3% | 2.2µM* | 4% | ?
Cc1ccc(Nc2cc(C)nc(-c3ccccc3O)n2)cc1 | 8.9µM*[quencher] | 8% | -1% | ? | 12% | ?
CCCCNc1nc(C)nc2c1nc(-c1ccccc1)n2CC1CCN(C)CC1 | -5% | 8% | -5% | -1% | 3% | -10%
CC(=O)OC[C@@H]1O[C@@H](O/N=C2/C[C@@H](O)[C@@H](O)[C@@H]3[C@@H]4C(=O)N(c5cccc(Oc6ccccc6)c5)C(=O)[C@H]4CC[C@H]23)[C@H](OC(C)=O)[C@H](OC(C)=O)[C@@H]1OC(C)=O | -8%[11.6 µM] | nt | 0%[11.2 µM] | -7%[11.5 µM] | -4%[11.2 µM] | 1%[11.6 µM]
Cc1ccccc1Nc1c(-c2c[nH]c3ccccc23)nc2ccccn12 | ? | nt | 1% | -13% | -4% | 4%
COC(=O)c1ccc(NS(=O)(=O)c2ccc3[nH]c4c(c3c2)CCCC4)cc1 | 10µM*[quencher] | nt | 28µM*[quencher] | 1% | -5% | -14%
O=C1CC[C@@H](C(=O)N[C@@H](Cc2cnc[nH]2)C(=O)N[C@@H](Cc2c[nH]c3ccccc23)C(=O)N[C@@H](CO)C(=O)N[C@@H](Cc2ccc(O)cc2)C(=O)O)N1 | nt | nt | -1% | nt | -1% | nt
Clc1ccc(/C(Cc2nc3ccccc3[nH]2)=N\Nc2ccccc2)cc1 | 13µM*[quencher] | -30% | 1% | ? | -9% | -8%
CC(C)(C)N1C(=O)[C@H]2[C@H]3[C@H](O)[C@H](O)C/C(=N/OC[C@@H](O)COCc4ccco4)[C@H]3CC[C@@H]2C1=O | -2%[11.6 µM] | nt | 1%[11.2 µM] | -6%[11.5 µM] | 2%[11.2 µM] | 3%[11.6 µM]
Cc1ccc(/C=C2/CNC/C(=C\c3ccc(C)cc3)C2=O)cc1 | nt | nt | 5% | nt | -4% | nt
Fc1cccc(NC(=S)NCCc2ccccc2)c1 | ? | -26% | -2% | -9% | -8% | ?
COc1cc(/C=C2\C(C)=C(C#N)c3nc(N)c(C#N)c(C)c32)ccc1OCC(=O)O | ? | 89% | ? | 14µM* | 11% | ?
Cc1cc(Nc2ccc(C)c(C)c2)n2cnnc2n1 | 2% | nt | -1% | -4% | 0% | ?
SMILES | Tau fluor cs | RGS12 GoLoco inh | TR SRC2 fluor cs | Tau ThT inhib | TRb-SRC2 inh | Tau FP inhib
Oc1c(Br)cc(Cl)cc1C=Nc1ccc(N2CCOCC2)cc1 | -18% | 217% | 5% | 16µM* | -1% | -18%
CCCN1CCCC(c2cccc(S(C)(=O)=O)c2)C1 (stereo unspecified) | nt | nt | 2% | nt | 2% | nt
COc1ccc(-c2ccc(-c3cc(=O)oc4cc(OC)c(OC)c(OC)c34)cc2)cc1OC | -20% | 7% | 7% | -14% | 6% | 10%
CS(=O)(=O)Nc1c(O)ccc2c1CCCC2C1=NCCN1 (stereo unspecified) | -2% | 7% | -3% | -3% | 8% | -7%
COc1cccc(-c2ccc3c(N)c(C(=O)c4ccc(Cl)cc4)sc3n2)c1 | 2.8µM*[quencher] | nt | -4% | 4.5µM* | 6% | ?
NC(Cc1ccccc1)=NCC(=O)O | nt | 11%[14.2 µM] | nt | nt | nt | nt
CSCC[C@H](NC(=O)[C@H](CC(C)C)NC(=O)CCNC(=O)[C@@H](NC(=O)[C@H](Cc1ccccc1)NC(=O)[C@H](CO)NC(=O)[C@@H](N)CC(=O)O)C(C)C)C(N)=O | nt | nt | -1% | nt | 6% | nt
N#Cc1cccc(-c2nc(NCCN3CCOCC3)c3ccccc3n2)c1 | nt | 3% | nt | nt | nt | nt
CC1CCCCN1C(=O)Cn1cc(C=O)c2ccccc21 (stereo unspecified) | 4% | 8% | 0% | 3% | 3% | 3%
COC(=O)c1cccc(NC(=S)NCc2ccc(Cl)cc2)c1 | ? | -9% | -2% | -7% | 4% | ?
Cc1ccc2nc(/C(C#N)=C\c3ccc([N+](=O)[O-])o3)[nH]c2c1 | 13µM*[quencher] | 2% | 15% | 8.9µM* | ? | ?
O=C(Cc1ccc(F)cc1)NCCc1csc2nc(-c3ccccc3F)nn12 | -2% | nt | -3% | 11% | -1% | -3%
O=C(Nc1nc2ccc3ccccc3c2s1)c1ccc(N2CCCCC2)c([N+](=O)[O-])c1 | -19% | 1% | -3% | 4µM* | -10% | 3%
COc1cc(/C=C2\SC(=S)N(C(Cc3ccccc3)C(=O)O)C2=O)ccc1O (stereo unspecified) | -17% | 196% | 22% | 11µM* | 29% | 2%
CCN(CC)CCCn1c(-c2ccccc2)nc2c(NCCOC)nc(C)nc21 | -10% | -1% | 0% | -4% | 0% | -5%
COc1ccc(-c2c(C3C4C=CCC(C)C4C(=O)N3Cc3ccccc3)ccc3ccccc23)cc1 (stereo unspecified) | nt | nt | -1% | nt | -6% | nt
C[n+]1ccccc1/C=N/O | 0% | -1% | -2% | 3% | -6% | 2%
N#CC1(C#N)CC(C=O)=C(N)C1(C#N)CC(=O)c1ccc(F)cc1 (stereo unspecified) | ? | 132% | 14% | 14µM* | -30% | ?

Screening data as filed in PubChem BioAssay.
